FMDV antiviral: foot and mouth disease virus antiviral activity. FMDV antiviral cell-based qHTS. Potency, µM (doses to about 57.9 µM), for inactives: at the top dose activity change, negative = inhibition, hits mostly inhibitors. 410,000 compounds, 1.2% hits; calls by dose curve; tested in HEK293T cells; further: read-out not given here; nearly all actives have a fitted effect of over 45% in size
VACV Venus inh: inhibitors of vaccinia virus (Venus reporter) | Potency, µM (highest dose often 36.5 µM), for the others: top-dose activity change, negative = inhibition, most hits filed as inhibitors | Vaccinia virus Venus reporter expression, fluorescence | 330,000 compounds, 0.46% hits | AID 720580; calls by dose curve; tested in A549 cells; further: nearly all actives have a fitted effect of over 30% in size
HCV inhibitor: blocks hepatitis C virus; Huh7.5.1 HCVcc-Cre infection, luciferase reporter, 44 h; Potency, µM (titrated, usually from 41.8 µM), for the others: at the highest dose activity change, negative = inhibition, hits mostly inhibitors; 340,000 compounds, 3.4% hits; AID 651820; active means well fitted inhibition curve with a large enough effect; inconclusive means small, poorly fitted or top-dose-only effect, or another doubt; inactive means no such curve, though single readings can be large or run the other way
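HCVcc-Cre virus at an moi near 0.5 was added right after compound to cells cultured 4 h from seeding (1,000 cells/well). Luciferase activity was determined 44 h later, 15 min after substrate addition at RT.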
Vaccinia mCherry: vaccinia inhibition (mCherry reporter); Vaccinia virus mCherry reporter infection, fluorescence; 310,000 compounds, 0.63% hits; AID 720579; Potency, µM (highest dose often 36.5 µM), without a hit: at the highest dose activity change, negative = inhibition, actives largely listed as inhibitors; calls by dose curve; tested in A549 cells; further: nearly all actives have a fitted effect of over 35% in size
LASV entry inh: blocks Lassa virus binding to or entry into cells; Lassa virus pseudotype entry inhibition, cell reporter; Potency, µM (series often up to 37.9 µM), inactives show at the top dose activity change, negative = inhibition, actives largely listed as inhibitors; 300,000 compounds, 1.2% hits; AID 540256; calls by dose curve; tested in HEK293 cells; further: nearly all actives have a fitted effect of over 50% in size
Marburg entry inh: inhibitors of Marburg virus binding or cell entry; Marburg virus pseudotyped entry inhibition, cell reporter; Potency, µM (titrated, usually from 37.8 µM), for the others: at the top dose activity change, negative = inhibition, usual class: inhibitors; 300,000 compounds, 1.8% hits; AID 540276; calls by dose curve; tested in HEK293 cells
An asterisk follows results filed as active; [ ] = remark or other dose. Shown are actives, neighbours in structure and some others; about 5.3% of the full set was active somewhere. On the % scale 0 is the no-effect control and ±100 the full control effect; potency means the concentration at half of the fitted maximal effect.

Screening O=C(CC1(O)C(=O)N(CCc2ccccc2)c2ccc(Br)cc21)c1ccccc1O (centres undefined) returned FMDV antiviral 6.3%, VACV Venus inh -21.3%, Vaccinia mCherry -7.9%, LASV entry inh inconclusive and Marburg entry inh -27.1%[46.1 µM].
Screening Cc1ccc(C)c(NC(=O)CSc2ccc(S(=O)(=O)N3CCCC3)cn2)c1 returned FMDV antiviral -6.8% and HCV inhibitor -28.7%.
COc1ccc(Cl)cc1NC(=O)Cn1ccn(Cc2ccc(C)cc2)c(=O)c1=O was read as FMDV antiviral 6.0%, VACV Venus inh -20.4%, Vaccinia mCherry -16.0% and LASV entry inh -9.8%[46.1 µM].
`CCCCCc1ccc(OCCCC[n+]2ccc(C)cc2)c(CCCCC)c1` gave FMDV antiviral inconclusive, VACV Venus inh inconclusive, HCV inhibitor 6.31µM*, Vaccinia mCherry inconclusive, LASV entry inh 4.47µM* and Marburg entry inh inconclusive.
Cc1ccc(C(=O)C[n+]2cc(-c3ccc(C)cc3)n3c2CCCCC3)cc1 was read as FMDV antiviral 10µM*, VACV Venus inh -24.1%, HCV inhibitor inconclusive, Vaccinia mCherry -11.7%, LASV entry inh inconclusive and Marburg entry inh inconclusive.
For COc1ccccc1-c1cc(C(F)(F)F)nc(S(=O)(=O)CCCC(=O)Nc2cccnc2Cl)n1 the results were FMDV antiviral 14.1µM*, VACV Venus inh inconclusive, HCV inhibitor inconclusive, Vaccinia mCherry inconclusive, LASV entry inh inconclusive and Marburg entry inh inconclusive.
Cc1ccc(C(=O)c2cn(CC(=O)NCc3ccccc3Cl)c3nc(C)ccc3c2=O)cc1 was read as FMDV antiviral -13.8%, VACV Venus inh 0.2%, Vaccinia mCherry 0.2% and LASV entry inh 11.5%[46.1 µM].
Screening O=C(C[n+]1cccc(Br)c1)c1ccc(O)c(O)c1 returned VACV Venus inh 11.1% and Vaccinia mCherry 16.9%.
Cc1ccc(NS(=O)(=O)c2ccc(-c3cnc(C4CC4)o3)cc2)cc1 was read as FMDV antiviral 14.3% and HCV inhibitor inconclusive.
`Fc1ccccc1SCc1nnc(-c2ccccc2Br)o1` gave FMDV antiviral -41.9%, VACV Venus inh -0.9%, HCV inhibitor -26.8%, Vaccinia mCherry -8.6%, LASV entry inh inconclusive and Marburg entry inh 5.01µM*.
For CCOC(=O)CCN1C(=O)[C@H]2[C@H]3[C@H](O)[C@H](O)C/C(=N\NC(=O)OCc4ccc(OC)cc4)[C@@H]3CC[C@H]2C1=O the results were Marburg entry inh 11.9%[14.2 µM].
Screening CCOc1cc(C=O)cc(N=Nc2cccc([N+](=O)[O-])c2)c1O returned FMDV antiviral -12.6%, VACV Venus inh -4.8%, HCV inhibitor 14.9%, Vaccinia mCherry -7.9%, LASV entry inh -0.5%[46.1 µM] and Marburg entry inh 0.9%[46.1 µM].
`CCCCN(C)C(=O)c1[nH]c(C(F)(F)F)nc1-c1ccccc1` gave FMDV antiviral -18.0%, VACV Venus inh 3.9% and Vaccinia mCherry -1.9%.
`C[C@H](CO)N1C[C@H](C)[C@@H](CN(C)CC2CCCCC2)Oc2c(NC(=O)Cc3ccccc3)cccc2C1=O` gave FMDV antiviral -17.1%, VACV Venus inh 10µM*, HCV inhibitor inconclusive and Vaccinia mCherry inconclusive.
Screening Cc1ccc(S(=O)(=O)N2[C@@H](c3ccc(Cl)cc3)C(C(=O)OC(C)(C)C)=CC[C@H]2c2ccc(Cl)c(Cl)c2)cc1 returned FMDV antiviral -27.1%, VACV Venus inh -4.3% and Vaccinia mCherry -5.5%.
Cc1ccc(OCC(=O)Nc2ccc(C)c(S(=O)(=O)N3CCCCCC3)c2)c([N+](=O)[O-])n1 was read as FMDV antiviral inconclusive, VACV Venus inh inconclusive, HCV inhibitor inconclusive, Vaccinia mCherry inconclusive, LASV entry inh -22.0% and Marburg entry inh inconclusive.
`CC(=O)c1c(C)[nH]c(C(=O)NCc2cccc(Cl)c2)c1C` gave FMDV antiviral 13.3%, VACV Venus inh -10.1%, HCV inhibitor 11.2µM*, Vaccinia mCherry inactive, LASV entry inh -5.3% and Marburg entry inh -16.2%[46.1 µM].
Screening CCN1CCN(c2nc(Nc3ccccc3F)nc(N)c2[N+](=O)[O-])CC1 returned FMDV antiviral 2.6% and HCV inhibitor 6.0%.
`COc1ccc(-c2nc(C)c(CCNC(=O)c3ccco3)s2)cc1` gave FMDV antiviral 36.6%, VACV Venus inh -10.6%, Vaccinia mCherry -2.3% and LASV entry inh 0.6%[46.1 µM].
COc1ccc(CCn2c(=S)[nH]c(=O)c3c(C)cc(C)nc32)cc1OC was read as VACV Venus inh -7.6% and Vaccinia mCherry -2.1%.
Screening COc1ccc(Nc2nc(NCc3ccco3)nc(N3CCOCC3)n2)cc1 returned FMDV antiviral -19.8%, VACV Venus inh -23.5%, HCV inhibitor inconclusive, Vaccinia mCherry inactive, LASV entry inh -0.9% and Marburg entry inh 2.82µM*.
`CC(C)(C)OC(=O)N1CCC(C(=O)Nc2cccc(C(=O)NCCCc3ccccc3)c2)CC1` gave FMDV antiviral inconclusive, VACV Venus inh -20.5%, HCV inhibitor 3.98µM*, Vaccinia mCherry -13.3% and LASV entry inh -3.5%[46.1 µM].
For Cc1c(N)cc[n+](CC(=O)c2ccccc2)c1C the results were FMDV antiviral -11.5%, VACV Venus inh -15.2%, HCV inhibitor 8.91µM*, Vaccinia mCherry -3.8%, LASV entry inh -17.8% and Marburg entry inh -29.9%[46.1 µM].
For CN(C)CCNC(=O)COc1ccc(C23CC4CC(CC(C4)C2)C3)cc1 the results were FMDV antiviral -28.3%, VACV Venus inh inconclusive, HCV inhibitor 11.2µM*, Vaccinia mCherry -9.3%, LASV entry inh inconclusive and Marburg entry inh 3.98µM*.
For CCOC(=O)c1c(/N=C/N(C)C)sc(/C=N/Nc2ccccc2)c1-c1ccccc1 the results were FMDV antiviral -19.2%, HCV inhibitor inconclusive, LASV entry inh -4.1% and Marburg entry inh 18.3µM*.
For CC[C@]1(c2ccccc2OC)ON(c2ccccc2C(F)(F)F)C1=O the results were FMDV antiviral 22.4µM*, VACV Venus inh inconclusive, HCV inhibitor inconclusive and Vaccinia mCherry -23.1%.
Screening Cc1cc[n+](C(C)C(=O)c2ccc(-c3ccccc3)cc2)cc1 (centres undefined) returned FMDV antiviral inconclusive, VACV Venus inh -17.1%, HCV inhibitor inconclusive, Vaccinia mCherry -29.6%, LASV entry inh 10µM* and Marburg entry inh inconclusive.
COc1ccc(-c2cn3c(C)c(C(=O)N4CCCc5ccccc54)sc3n2)cc1 was read as FMDV antiviral inconclusive, VACV Venus inh inconclusive, HCV inhibitor 11.2µM* and Vaccinia mCherry 10µM*.
For CCOC(=O)[C@]12CCC=C1N(Cc1ccc3c(c1)OCO3)C(=O)[C@H](CC(=O)NCc1ccc(C)o1)C2 the results were FMDV antiviral -3.5%, VACV Venus inh -8.9% and Vaccinia mCherry -5.8%.
O=C(Cn1c(=O)c(=O)n(Cc2ccccc2)c2ccc(Cl)cc21)Nc1cccc(F)c1 was read as FMDV antiviral -6.8%, VACV Venus inh -9.4%, HCV inhibitor inconclusive, Vaccinia mCherry inactive, LASV entry inh inconclusive and Marburg entry inh 0.794µM*.

Assay outcomes (PubChem)
